The supplement of paper PMC12636033
± gives the standard deviation of the averaged measurements. In all, about 33,000 sequences were measured (“E-score (rank enrichment, -0.5 to 0.5)”: median about -0.0028, highest 2% from about 0.23 on). The list comes from a sample in which the highest values are over-represented; it also holds similar and randomly drawn sequences.

The sequences below were run on 2Sb-muMax20 (muMax20 with two 1,3-bis(methyl)benzene Cys staples, A13C/A17C and Q88C/A92C, C-terminal Lys) (assay: PBM 8-mer E-score (E-score (rank enrichment, -0.5 to 0.5)); higher = stronger preferential binding).
Method: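 Protein binding microarray (universal PBM chip covering all 10-mers in fixed probe flanks) with chemically synthesized human Max(13-93) bHLH-LZ analogs (not full-length Max) bearing noncanonical residues (hArg, Tha, Aib, Nle at 65) and aromatic Cys staples. Read-out per 8-mer (and its reverse complement): E-score (rank-based enrichment, -0.5 to 0.5) and Z-score of median probe intensity.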

In order of rising “PBM 8-mer E-score” value:
1. GACCAGAC  -0.231 ± 0.026
2. AAGCCGTG  -0.228 ± 0.057
3. ACTGAGCC  -0.209 ± 0.022
4. CGGTCGGA  -0.196 ± 0.0063
5. CAGGACCA  -0.196 ± 0.036
6. ACTCCGAC  -0.182 ± 0.046
7. GGCTGTGA  -0.181 ± 0.072
8. AAGGGCCG  -0.18 ± 0.018
9. AAGGTTCC  -0.178 ± 0.069
10. CCTATGAG  -0.157 ± 0.032
11. CGGACTCA  -0.147 ± 0.028
12. AGATGATC  -0.147 ± 0.013
13. ACCTGTGA  -0.138 ± 0.064
14. CGACCAAG  -0.128 ± 0.0088
15. AGGCCGCG  -0.113 ± 0.078
16. AAGCGCTC  -0.108 ± 0.037
17. AATACCCG  -0.105 ± 0.092
18. CGAAATTA  -0.0924 ± 0.033
19. AGTCTACA  -0.0861 ± 0.047
20. CAACCTGA  -0.0727 ± 0.068
21. ACGCGAAG  -0.0725 ± 0.09
22. AGCGAAGA  -0.0699 ± 0.084
23. ACGGTGAG  -0.0622 ± 0.023
24. ATTACTAG  -0.0604 ± 0.047
25. TCGGGCAA  -0.0563 ± 0.02
26. CCGTTTAA  -0.0517 ± 0.035
27. CCTTTTGC  -0.0513 ± 0.057
28. CTGATACA  -0.049 ± 0.059
29. ACATACCC  -0.0475 ± 0.056
30. AATCTAGA  -0.047 ± 0.028
31. AGAAGATG  -0.0449 ± 0.09
32. ATACAAGA  -0.044 ± 0.011
33. AACGCTCT  -0.0435 ± 0.014
34. CAAGGTTA  -0.0419 ± 0.083
35. AAGCGCTA  -0.041 ± 0.0066
36. ATACAACC  -0.0388 ± 0.043
37. CGTAGAAA  -0.0374 ± 0.016
38. CATCCATG  -0.0304 ± 0.072
39. ACTTATGC  -0.0277 ± 0.024
40. AGTGCGAC  -0.0265 ± 0.057
41. CTATGCGC  -0.0257 ± 0.0089
42. GCAAATCA  -0.0255 ± 0.056
43. ATTCCAAT  -0.0251 ± 0.027
44. CGAAAACC  -0.0224 ± 0.019
45. TAGCAATA  -0.02 ± 0.012
46. AATAGGAA  -0.0166 ± 0.01
47. CACATGTC  -0.0158 ± 0.02
48. CACGAATC  -0.015 ± 0.029
49. CAAACTGG  -0.0119 ± 0.034
50. CTGTTTCC  -0.0107 ± 0.033
51. CTACAAGC  -0.00747 ± 0.0035
52. CAGAATTA  -0.00473 ± 0.0023
53. CATTCGTC  -0.00288 ± 0.012
54. ATCATAAA  0.000625 ± 0.011
55. AGAGCGTA  0.00302 ± 0.045
56. AAGATGCT  0.0039 ± 0.035
57. CAAAAACA  0.00439 ± 0.066
58. ACTCACTC  0.00443 ± 0.03
59. AATTGGAA  0.00538 ± 0.0076
60. ATTACCCG  0.0122 ± 0.03
61. GTAAGTTA  0.0157 ± 0.033
62. ATTTTAGA  0.0196 ± 0.021
63. GAGATACA  0.0204 ± 0.028
64. GAGACGCA  0.0251 ± 0.025
65. CTCATGTA  0.0268 ± 0.039
66. ACTCTTTG  0.0269 ± 0.0091
67. GGGTTGTA  0.0272 ± 0.0033
68. CGCGCACG  0.0273 ± 0.007
69. CTAAGTTA  0.0294 ± 0.017
70. CTTACGCC  0.0349 ± 0.067
71. GGTTTGTA  0.0375 ± 0.026
72. ATCATGAG  0.0432 ± 0.081
73. ACACAACG  0.0437 ± 0.0021
74. GCTAAAGA  0.0447 ± 0.088
75. CGTTAACA  0.0451 ± 0.018
76. AAAAATTA  0.0513 ± 0.022
77. TAGACAAA  0.053 ± 0.034
78. AAAATTTC  0.0563 ± 0.036
79. CATAGGAA  0.0608 ± 0.002
80. TATACCCA  0.0636 ± 0.015
81. CTACAACA  0.0685 ± 0.041
82. AGAAATTA  0.0685 ± 0.035
83. ATAATCAA  0.0744 ± 0.015
84. GAATCTAC  0.0758 ± 0.0052
85. AGCTACTA  0.0815 ± 0.033
86. CCTACTAG  0.0815 ± 0.034
87. ACTACTAC  0.0819 ± 0.046
88. GCTACTAA  0.082 ± 0.075
89. ACTTTGCG  0.0825 ± 0.063
90. ATCTGTCC  0.0828 ± 0.032
91. GTTTTGCA  0.0867 ± 0.05
92. ATCTGTCG  0.089 ± 0.014
93. AGAATTGG  0.092 ± 0.037
94. CCCGCCTC  0.0922 ± 0.074
95. ATTTTGTG  0.0967 ± 0.078
96. AAAGGTTA  0.0976 ± 0.032
97. ACTATGCC  0.101 ± 0.025
98. CAATATTA  0.106 ± 0.017
99. GTTAGTTA  0.108 ± 0.058
100. CAAAATTA  0.108 ± 0.0041
101. AACATGTC  0.11 ± 0.051
102. GAGATGCA  0.113 ± 0.076
103. TTAGATAA  0.113 ± 0.021
104. ACTAGTAG  0.113 ± 0.013
105. AGTAGAAA  0.1174 ± 0.00047
106. AACATAAG  0.118 ± 0.021
107. ATCAAGAA  0.121 ± 0.044
108. AACATGTT  0.122 ± 0.0036
109. AAATATTC  0.124 ± 0.084
110. CACATGCG  0.124 ± 0.051
111. CACATGAA  0.125 ± 0.0092
112. ATGATACC  0.127 ± 0.024
113. GGATATTA  0.128 ± 0.11
114. ATCATGAA  0.1293 ± 0.00082
115. AATCACAC  0.131 ± 0.016
116. CTTTTGTA  0.136 ± 0.035
117. AGTTAACA  0.138 ± 0.09
118. GAATAGCA  0.146 ± 0.046
119. GACATGTA  0.147 ± 0.021
120. AAATATGT  0.148 ± 0.031
121. ATCGCGAG  0.151 ± 0.049
122. AAGATACT  0.151 ± 0.031
123. CAAGTTTA  0.151 ± 0.057
124. TAATATAA  0.152 ± 0.00074
125. CAATATGA  0.159 ± 0.05
126. GTACAACA  0.159 ± 0.0065
127. GAATATTC  0.166 ± 0.09
128. TAATATGA  0.168 ± 0.022
129. ATGCTAGC  0.17 ± 0.0032
130. ACTACTAT  0.173 ± 0.036
131. AAAGGTAG  0.176 ± 0.01
132. TACATGCA  0.181 ± 0.0009
133. ATAATCAG  0.198 ± 0.028
134. ACTAGTAT  0.201 ± 0.067
135. AACATAAC  0.202 ± 0.012
136. CTTACTAC  0.202 ± 0.032
137. ATTAGTTG  0.205 ± 0.022
138. CAAATTTC  0.208 ± 0.085
139. ATCATAAG  0.217 ± 0.062
140. ATTACCCC  0.226 ± 0.0063
141. ACTAGTAA  0.231 ± 0.036
142. ATCATAAT  0.232 ± 0.024
143. ATTAGTTA  0.233 ± 0.039
144. GCTACTAC  0.233 ± 0.0041
145. ATCTGTCA  0.236 ± 0.0051
146. TGTAGAAA  0.236 ± 0.0088
147. GAATATTA  0.238 ± 0.066
148. TACATGTA  0.238 ± 0.06
149. ATACAACA  0.239 ± 0.053
150. ATAATCAT  0.241 ± 0.044
151. ATTACCCA  0.2414 ± 0.0019
152. ATAAGTTA  0.241 ± 0.01
153. ACTACTAG  0.241 ± 0.027
154. AAATATTA  0.243 ± 0.032
155. GAAAATTA  0.2425 ± 0.002
156. AAGATACA  0.245 ± 0.033
157. GAAATTTC  0.245 ± 0.17
158. AAATATGA  0.247 ± 0.032
159. ATACAACG  0.252 ± 0.027
160. ATCGCGAT  0.255 ± 0.036
161. ATGATACA  0.255 ± 0.0028
162. TATAGGAA  0.255 ± 0.038
163. AAGATGCA  0.262 ± 0.023
164. ATCATGAT  0.267 ± 0.045
165. ATTTTGTA  0.271 ± 0.013
166. AATACCCA  0.272 ± 0.021
167. GTTTTGTA  0.279 ± 0.035
168. ATACAAGC  0.284 ± 0.043
169. GTCGCGAC  0.291 ± 0.0036
170. ATTACTAC  0.296 ± 0.011
171. AACATAAT  0.297 ± 0.014
172. TGTTAACA  0.301 ± 0.013
173. GGAAATTA  0.304 ± 0.016
174. AAGCGCTT  0.309 ± 0.011
175. CACATGTA  0.338 ± 0.0074
176. AACATGTG  0.344 ± 0.044
177. TAATATTA  0.35 ± 0.0053
178. CACATGTG  0.395 ± 0.00083
